Reference: PubChem BioAssay AID1566 (Sanford-Burnham Center for Chemical Genomics, 2009)
Out of some 290,000 compounds screened, about 1,800 (0.62%) were called active. Shown is part of a subset that was picked to be rich in actives. Values without a mark were called inactive. No stated cut-off is given here; in the data, active means inhibition above about 50%; inactive means the rest.

assay: NOD2 signaling inhibitors, cell-based, luminescence, uHTS, HEK293 (AID 1566); conditions: HEK293 NOD2/NF-kB luciferase reporter, at 4 µM, stronger effect = higher value

Row | Structure (SMILES) | inhibition
1 | C=C(CO)CC1CC(O)[C@]2(C)OC3CC4OC5C[C@]6(C)O[C@]7(C)CCC8OC9C[C@]%10(C)OC%11C(C)=CC(=O)OC%11CC%10OC9C[C@@H](C)C8OC7CC6O[C@]5(C)C/C=C\C4OC3CC2O1 (stereo partly specified) | 4.7%
2 | COc1ccccc1/C=C1\C(=O)NC(=S)N(c2ccccc2)C1=O | 11.6%
3 | Cc1ccc(N2C(=O)NC(=O)/C(=C\c3ccc([N+](=O)[O-])o3)C2=O)cc1 | 10.6%
4 | CC(C)c1oc(=O)cc2c1[C@@H](O)[C@H]1OC(=O)[C@@]3(C)C[C@@H](O)[C@@H](O)[C@@]2(C)C13 (stereo partly specified) | 64.6% (active)
5 | Cc1[nH]c2ccc(OC(F)(F)F)cc2c1CCNCc1ccc(Cl)cc1 | 2.1%
6 | CC1CCCN(c2ccc(C(=O)N3CCC4(CC3)OCCO4)cc2[N+](=O)[O-])C1 (stereo unspecified) | 15.8%
7 | C=CCn1c(O)c(C(C)=NC2CC2)c(=O)[nH]c1=O | 4.6%
8 | O=[N+]([O-])c1ccccc1CN1CC=C(c2ccc(F)cc2)CC1 | -15.5%
9 | CC(Cc1ccsc1)NCc1cn[nH]c1-c1ccc(F)cc1F (stereo unspecified) | 10.2%
10 | C[C@H]1O[C@@H](O[C@H]2[C@@H](O)C[C@H](O[C@H]3[C@@H](O)C[C@H](O[C@H]4CC[C@@]5(C)[C@H](CC[C@@H]6[C@@H]5CC[C@]5(C)[C@@H](C7=CC(=O)OC7)CC[C@]65O)C4)O[C@@H]3C)O[C@@H]2C)C[C@H](O)[C@@H]1O | 73.9% (active)
11 | O=C(c1cc(C(=O)NCc2ccccc2)c(=O)n(Cc2ccccc2)c1)c1cc(Br)ccc1O | 2.5%
12 | Cc1ccc(CN2CCN(CC(=O)N3CCC4(CC3)OCCO4)C2=O)cc1 | -1.6%
13 | O=c1[nH]c(=O)n(CCC2=CCCCC2)c(O)c1/C=N/Nc1ccccc1 | 15.6%
14 | Cn1cccc1CN1CCN(C(=O)COc2ccccc2)CC1 | 16.7%
15 | CCCCn1c(O)c(C(C)=NCCN2CCOCC2)c(=O)[nH]c1=O | 2.3%
16 | O=c1[nH]c(=O)n(CCC2=CCCCC2)c(O)c1/C=N/Nc1cccc2ccccc12 | 33.9%
17 | CCOc1ccc(-c2cc(C)[n+](CCc3ccc(OC)c(OC)c3)c(-c3ccc(OCC)cc3)c2)cc1 | 58.6% (active)
18 | CCNC(=O)[C@H]1O[C@@H](n2cnc3c(N)ncnc32)[C@H](O)[C@@H]1O | -24.1%
19 | COc1ccc2[nH]c(C)c(CCNCc3cc(OC)c(OC)c(OC)c3)c2c1 | 6.9%
20 | CC1C(OC(=O)CCC(=O)NC(C)(C)CO)O[C@H]2OC3(C)CC[C@H]4[C@H](C)CCC1C24OO3 (stereo partly specified) | 64.5% (active)
21 | CCc1ccc(OCC(=O)N2CCN(Cc3ccc4c(c3)OCO4)CC2)cc1 | -4.3%
22 | O=C(Cn1cc(C(=O)c2ccccc2F)c2ccccc21)NC1CC1 | 13.6%
23 | CC(=O)OC1CC[C@]2(C#N)[C@H]3CC[C@]4(C)[C@H](C5C=CC(=O)O5)CCC4(O)C3CCC2(O)C1 (stereo partly specified) | 75% (active)

Row | Structure (SMILES) | inhibition
24 | C[C@H]1C[C@@H](C)C(=O)[C@@H]([C@H](O)CC2CC(=O)NC(=O)C2)C1 | 73% (active)
25 | CCC(=O)Nc1cc(C(=O)N2CCC3(CC2)OCCO3)ccc1S(=O)(=O)c1ccc(C)cc1 | 0.8%
26 | C=CCn1c(O)c(/C(C)=N/NC(=S)Nc2ccccc2)c(=O)[nH]c1=O | 10.8%
27 | O=C(CCNC(=O)N1C[C@H]2C[C@@H](C1)c1cccc(=O)n1C2)Nc1cccc(Cl)c1 | 13.1%
28 | Cc1nn(Cc2ccccc2Cl)c(C)c1C(=O)NC1CCCc2ccccc21 (stereo unspecified) | 20.5%
29 | COc1ccc(C(=O)N/N=C/C23CC[C@@H](O)CC2(O)CC[C@@H]2[C@@H]3CCC3(C)C(C4=CC(=O)OC4)CCC23O)cc1 (stereo partly specified) | 27.3%
30 | Cc1ccsc1-c1nc(CSCC(=O)N2CCC3(CC2)OCCO3)c(C)o1 | 11.3%
31 | CN(C)C(=O)Oc1ccc2c(c1)O/C(=C\c1ccc(Cl)cc1)C2=O | -16.2%
32 | C=C(C=O)C[C@@H]1C[C@H](O)C2OC3C[C@]4(C)OC5/C=C\CC6OC7C(CC=CCC6OC5CCCC4OC3CC2O1)OC1CC2OC3CC(=O)OC3C[C@@H](C)C[C@@]2(C)OC1C[C@@H]7C (stereo partly specified) | 58.2% (active)
33 | CCOc1ccc(N=Cc2c(O)n(Cc3ccccc3)c(=S)[nH]c2=O)cc1 | 8.4%
34 | Cc1c(C(=O)Nc2ccccc2)cc(-c2ccccc2)n1CCCN1CCOCC1 | 8.6%
35 | COC(=O)C(C)NC(=S)N1CC2C[C@@H](C1)Cn1c2cccc1=O (stereo partly specified) | 14.9%
36 | Clc1ccccc1NC1=NCCCS1 | -11.5%
37 | O=C(Nc1cccc(OC(=O)N2CCCCC2)c1)N1CCOCC1 | -0.1%
38 | CNc1ccc2nc3ccccc3[n+](C)c2c1 | 54.7% (active)
39 | CC(Cc1ccccc1)NC(=O)Cc1ccc([N+](=O)[O-])cc1 (stereo unspecified) | 4.1%
40 | CN1CC(C(=O)c2ccc([N+](=O)[O-])cc2)C(c2ccc(Cl)cc2)C1 (stereo unspecified) | 16.2%
41 | O=c1cc(CN2CCNCC2)nc2sccn12 | 8.2%
42 | COC(=O)c1nc(-c2ccc3c(n2)C(=O)C(N)=C(OC)C3=O)c(N)c(-c2ccc(OC)c(OC)c2O)c1C | 57.2% (active)
43 | Cc1nc2ccc(Cl)cc2c(=O)n1-c1cccc(Cl)c1 | -2.1%
44 | C[C@@H]1CC[C@H]2[C@@H](C)C(=O)O[C@@H]3O[C@@]4(C)CC[C@@H]1[C@]32OO4 | 9%
45 | C=C(CC1CC(O)[C@]2(C)OC3CC4OC5C[C@]6(C)O[C@]7(C)CCC8OC9C[C@]%10(C)OC%11C(C)=CC(=O)OC%11CC%10OC9C[C@@H](C)C8OC7CC6O[C@]5(C)C/C=C\C4OC3CC2O1)C(=O)O (stereo partly specified) | 12.8%
46 | O=c1c2ccccc2nc(/C=C/c2ccc(O)cc2)n1-c1ccccc1O | -2.5%
